# PubChem BioAssay (NCI)
# “And” between values parts separate entries of the source, which are not always exact repeats. Equal values may be shown once. About 83,000 compounds went through this panel and 20% of them were active in at least one assay; those are over-represented in the sample as a whole.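 For each line, cells grew in 96-well plates with the test compound present at a single concentration for 48 hours.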 The source made the active and inactive calls. Rule for the calls: active = growth percent below 10; inactive = the rest.
# Test system: MDA-MB-468 breast
# Test: NCI-60 one-dose screen, 48 h (100 = growth as untreated, 0 = no growth, -100 = all killed)
# Conditions: 10 µM unless noted
row,Structure (SMILES),growth
1,Fc1cccc(F)c1C#Cc1ccc2cccnc2c1,36.5% (inactive)
2,COc1ccc(-c2cc(Cc3cccs3)c(=O)n(Cn3ccc4ccccc43)n2)cc1,110% (inactive)
3,CC(C)(C)CC(C)(C)Cc1ccc(OCCOCC[N+](C)(C)Cc2ccccc2)cc1,-35.3% (active)
4,COC(=O)[C@]1(CCSC)N[C@H](c2cn(-c3ccccc3)nc2C)[C@@H]2C(=O)N(c3ccccc3)C(=O)[C@@H]21,108% (inactive)
5,COc1cc(C(=O)N2CCN(c3cc4c(cc3F)c(=O)c(C(=O)NO)cn4C3CC3)CC2)cc(OC)c1OC,95.8% (inactive)
6,Cc1cc(Cl)cc(Cc2cc(Cl)cc(C)c2O)c1O,50.2% (inactive)
7,CC1(C)N=C(N)N=C(N)N1c1cccc(CCc2ccccc2)c1,16.6% (inactive)
8,CCCCc1nc(Cl)c(C2CC(c3ccc(S(N)(=O)=O)cc3)=NN2c2ccc(C#N)cc2)[nH]1 (stereo not given),64.5% (inactive)
9,Cc1ccc(NC(=O)c2ccc(CN3CCN(C)CC3)cc2)cc1Nc1nccc(-c2cccnc2)n1,70.9% (inactive) and 73.4% (inactive)
10,C/C=C(/C)C(=O)O[C@@H]1CC(C)(C)CC2C34OC(=O)[C@@]21CC[C@@]3(C)[C@]1(C)CCC2C(C)(C)C(=O)CC[C@]2(C)C1C[C@@H]4O (stereo not given in full),13.1% (inactive)
11,Cc1cc(-c2ccc(Cl)cc2)n(Cc2nnc(SCC(=O)Nc3ccc(S(N)(=O)=O)cc3)n2-c2ccc([N+](=O)[O-])cc2)n1,78.6% (inactive)
12,O=Cc1cc2ccccc2nc1Nc1nccs1,57.2% (inactive)
13,O=C(Nc1ccccc1Cl)Oc1ccc2ccccc2c1,104% (inactive)
14,C[C@@H]1N=C(c2ccc3ccccc3n2)Nc2nc3ccccn3c2C1=O,107% (inactive)
15,Nc1c(C(=O)Nc2ccccn2)sc2nc3c(cc12)CCCC3,43.8% (inactive)
16,Cc1cc(N(CCCNc2ccnc3cc(Cl)ccc23)Cc2ccccn2)nc(N2CCOCC2)n1,78.8% (inactive)
17,CC1CCCN(CCCCOc2ccc(-c3ccc(C#N)cc3)cc2)C1 (stereo not given),87.6% (inactive)
18,CCCCCCCCCCCCCCCC(=O)NS(=O)(=O)OC[C@H]1O[C@@H](n2cnc3c(N)ncnc32)[C@H](O)[C@@H]1O,-51.5% (active)
19,COc1ccc(Oc2nc(Nc3ccc(N4CCOCC4)nc3)ncc2NC(=O)c2cc(OC)cc(OC)c2)cc1,82.1% (inactive)
20,c1cc(-c2ccc3c(c2)OCO3)n2nccc2n1,95% (inactive)

row,Structure (SMILES),growth
1,COc1ccc(-c2cn3ccnc3c(-c3ccc4ncn(C5CCCCC5)c4c3)n2)cc1,2.59% (active)
2,O=C(Cn1c(=O)sc2nc3ccccc3nc21)Nc1ncc(Cc2cccc(Cl)c2Cl)s1,107% (inactive)
3,COc1ccc(-c2nn(-c3ccc(NC(=O)Nc4ccc(Cl)c(Cl)c4)cc3)cc2-c2ccncc2)cc1Cl,-33.2% (active)
4,CCCCCCCCc1cc[n+](CC(=O)c2ccc(Br)cc2)cc1,-87% (active)
5,COc1ccc(C2CC(c3cccc(Nc4nc(Cl)nc5cc(OC)c(OC)cc45)c3)=Nc3c(N)nc(N)nc3N2)cc1 (stereo not given),92.3% (inactive)
6,COc1ccc(C(=O)CC(CC(=O)c2ccc(OC)cc2)c2c(C)nn(-c3ccccc3)c2Cl)cc1,96.4% (inactive)
7,O=C1/C(=C/c2ccc([N+](=O)[O-])s2)Oc2ccc(Br)cc21,-40.2% (active)
8,CCNC(=O)c1[nH]cc(-c2ccc(OC)cc2)c1-c1cc(OC)c(OC)c(OC)c1,18.5% (inactive)
9,C=C1C(=O)O[C@H]2[C@H]1CC/C(CNC(=O)/C=C/c1ccccc1F)=C\CC[C@@]1(C)O[C@@H]21,-45.5% (active)
10,COC(c1ccc2ccccc2c1)C(C)C(F)F (stereo not given),99.7% (inactive)
11,c1ccc2[nH]c(SSc3nc4ncncc4[nH]3)nc2c1,11.3% (inactive)
12,CC(=O)/C(C)=N\OC(=O)Nc1ccccc1,114% (inactive)
13,COc1ccc(-n2c(C(O)c3ccccc3)n[nH]c2=S)cc1 (stereo not given),98.6% (inactive)
14,CC(=O)c1cc(-c2ccccc2N)n(-c2ccc3c(c2)OCO3)c1C,30.5% (inactive)
15,Cc1ccc2c(c1)/C(=N\N=C/c1cn(C(C)C)c3ccccc13)C(=O)N2,7.43% (active)
16,Cn1/c(=N/NC(N)=S)ccc2ccccc21,24.9% (inactive)
17,CN(C)CCCOc1c2ccc(Cl)cc2nc2c1oc1ccc(Cl)cc12,-48% (active)
18,C#CCOc1cccc(-c2ncc3cc(NC(=O)CCl)ccc3n2)c1,-60.6% (active)
19,NS(=O)(=O)c1ccc(-n2cc(CN3CCNCC3)nn2)cc1,-22.4% (active)
20,NC(=O)c1ccccc1OCC(O)CO (stereo not given),95.6% (inactive)
